Holding throughout (assay): NCI-60 one-dose screen, 48 h (100 = growth as untreated, 0 = no growth, -100 = all killed)
What all share (conditions): 10 µM unless noted

The subject of assay [1] is NCI-H23 lung.
The test system of assay [2] is NCI-H226 lung.
The subject of assay [3] is NCI-H322M lung.
The test system of assay [4] is HOP-62 NSCLC.
The test system of assay [5] is NCI-H460 lung.
Assay [6] has as its system HOP-92 NSCLC.
Assay [7] concerns NCI-H522 lung.
The test system of assay [8] is A549/ATCC NSCLC.
Assay [9] relates to 786-0 renal.
Assay [10] has as its system COLO 205 colon.
The subject of assay [11] is DU-145 prostate.
Assay [12] relates to K-562 leukemia.
Assay [13] concerns MALME-3M melanoma.
Assay [14] relates to MDA-MB-231 breast.
Assay [15] concerns RXF 393 renal.
The test system of assay [16] is SF-268 CNS.
Assay [17] relates to SF-295 CNS.
The test system of assay [18] is SF-539 CNS.
For assay [19], the system named is UACC-257 melanoma.
The subject of assay [20] is M14 melanoma.

Values joined by “and” are separate entries in the source; they are usually repeats but may differ in a detail not shown here. Equal entries are not always repeated. Compounds without any hit were thinned out: in the full panel of roughly 83,000, 20% have a hit.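 Results are percent growth after 48 hours of single-concentration exposure. 100 means growth as in untreated cells, lower positive values show inhibition; negative values down to -100 show cell death.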 Active and inactive are the calls of the source. How the source made its calls: active means growth percent below 10; inactive means the rest.

Consider `S=C1SCN(Cc2ccccc2)CN1Cc1ccccc1`, for which the growth in assay [1] is 81.2% (inactive); in assay [2], 88.8% (inactive); in assay [3] it was 94.5% (inactive); in assay [4] it was 100% (inactive); in [5], 95.5% (inactive); in assay [6], 37.3% (inactive). For the same molecule, the growth in assay [7] was 21.5% (inactive); in [8] it was 93.7% (inactive); in assay [9], 49.8% (inactive); in [10], 78.1% (inactive); in [11], 41.8% (inactive); in assay [12] it was 46.4% (inactive). Moreover, the growth in [13] is 92.1% (inactive); in [14], 85% (inactive); in assay [15], 87.1% (inactive); in [16], 73.5% (inactive); in assay [17], 100% (inactive); in [18] it was 91.4% (inactive). In addition, the growth in [19] is 95.2% (inactive); in assay [20] it was 82.3% (inactive).
For the molecule `Oc1c(Cl)cc(Cl)cc1Sc1cc(Cl)cc(Cl)c1O`, the growth is 11.4% (inactive) and 6.4% (active) and 76% (inactive) in assay [1]; 94.5% (inactive) and 48.1% (inactive) and 88.3% (inactive) in assay [2]; 25.6% (inactive) and 33.1% (inactive) and 87.1% (inactive) in assay [3]; 85.8% (inactive) and 61.6% (inactive) in assay [4]; 7.66% (active) and 11.8% (inactive) and 62.3% (inactive) in assay [5]; -12.5% (active) and -28.3% (active) and 32.7% (inactive) in assay [6]. Also, the growth in assay [7] is 2.94% (active) and -18.8% (active) and 48.9% (inactive); in assay [8] it was 62.5% (inactive) and 8.2% (active) and 88.4% (inactive); in assay [9], 47.7% (inactive) and 104% (inactive); in assay [10] it was 118% (inactive) and 87.9% (inactive) and 110% (inactive); in [11] it was 75.6% (inactive) and 29.3% (inactive) and 94.6% (inactive); in assay [12], 18% (inactive) and 8.54% (active) and 41% (inactive). Moreover, the growth in assay [13] was 10.7% (inactive) and 11.3% (inactive) and 82.2% (inactive); in assay [14], 84.2% (inactive) and -21.8% (active) and 79.6% (inactive); in [15], 91.3% (inactive) and 16.1% (inactive) and 87.9% (inactive); in [16], 33.2% (inactive) and 21.9% (inactive) and 72.1% (inactive); in assay [17], 18.6% (inactive) and 15.7% (inactive) and 75.4% (inactive); in assay [18], 25.8% (inactive) and 93.6% (inactive). The growth in assay [19] is 56% (inactive) and -16.2% (active) and 77.3% (inactive); in [20], 69.1% (inactive) and 35% (inactive) and 105% (inactive).
Regarding `COc1ccc(S(=O)(=O)N2CCOCC2)cc1NC(=O)c1[nH]c(C)c2c1CCCCC2=O`, the growth was 104% (inactive) and 59% (inactive) in [1]; 104% (inactive) and 62% (inactive) in assay [2]; 105% (inactive) and 64.6% (inactive) in [3]; 109% (inactive) and 33.8% (inactive) in assay [4]; 103% (inactive) and 75.9% (inactive) in assay [5]; 111% (inactive) and 27% (inactive) in assay [6]. For the same molecule, the growth in assay [7] was 100% (inactive) and 40.9% (inactive); in assay [8] it was 97.2% (inactive) and 61.7% (inactive); in [9], 107% (inactive) and 93.4% (inactive); in [10], 113% (inactive) and 34.8% (inactive); in [11], 107% (inactive) and 81.5% (inactive); in assay [12] it was 105% (inactive) and 46.1% (inactive). Moreover, the growth in [13] is 103% (inactive) and 53.9% (inactive); in [14], 110% (inactive) and 44.6% (inactive); in assay [15] it was 109% (inactive) and 37.7% (inactive); in assay [16], 98.5% (inactive) and 72.1% (inactive); in assay [17], 100% (inactive) and 60.7% (inactive); in assay [18], 95.4% (inactive) and 43.6% (inactive). The growth in assay [19] was 101% (inactive) and 58.7% (inactive); in assay [20], 109% (inactive) and 102% (inactive).
Consider `O=C(Oc1cccc(OC(=O)c2ccccc2)c1)c1ccccc1`, for which the growth in [1] was 94.6% (inactive) and 106% (inactive); in [2], 102% (inactive) and 100% (inactive); in assay [3], 101% (inactive) and 97.8% (inactive); in [4], 90.5% (inactive) and 90% (inactive); in assay [5], 107% (inactive) and 94.2% (inactive); in assay [6], 73.7% (inactive) and 88.5% (inactive). Further, the growth was 108% (inactive) in [7]; 57.7% (inactive) and 98.9% (inactive) in [8]; 90% (inactive) and 95.8% (inactive) in assay [9]; 101% (inactive) and 104% (inactive) in assay [10]; 111% (inactive) and 105% (inactive) in assay [11]; 79.3% (inactive) and 88.5% (inactive) in assay [12]. Besides, the growth in assay [13] was 119% (inactive) and 110% (inactive); in assay [14], 96.2% (inactive) and 107% (inactive); in assay [15], 121% (inactive); in assay [16], 92% (inactive) and 94.7% (inactive); in [17], 103% (inactive) and 99% (inactive); in assay [18], 96.8% (inactive) and 96.1% (inactive). In addition, the growth in assay [19] is 111% (inactive); in [20], 116% (inactive) and 99.4% (inactive).
On to `Cc1ncsc1CCO`, for which the growth in assay [1] is 96% (inactive) and 94.8% (inactive); in assay [2], 95.8% (inactive) and 103% (inactive); in [3], 126% (inactive) and 89.4% (inactive); in [4], 103% (inactive) and 106% (inactive); in [5] it was 118% (inactive) and 106% (inactive); in assay [6], 91.2% (inactive) and 97.8% (inactive). Further, the growth in assay [7] is 94.5% (inactive) and 85.9% (inactive); in assay [8], 96.2% (inactive) and 92.5% (inactive); in [9] it was 105% (inactive) and 96.9% (inactive); in [10], 118% (inactive) and 116% (inactive); in assay [11], 112% (inactive) and 105% (inactive); in assay [12], 103% (inactive) and 108% (inactive). Moreover, the growth is 118% (inactive) and 86.2% (inactive) in assay [13]; 103% (inactive) and 105% (inactive) in assay [14]; 99% (inactive) and 133% (inactive) in assay [15]; 101% (inactive) and 94.3% (inactive) in [16]; 101% (inactive) and 100% (inactive) in assay [17]; 111% (inactive) and 99.6% (inactive) in assay [18]. Further, the growth in assay [19] is 106% (inactive) and 92.9% (inactive); in [20], 107% (inactive) and 95.3% (inactive).
As for `CC(C)(O)Cn1cc(-c2ccc3nc(OC4CC4)ccc3c2)c2c(N)ncnc21`, the growth in assay [1] was 70.1% (inactive) and 42% (inactive); in assay [2], 56.5% (inactive) and 26.5% (inactive); in assay [3], 96.7% (inactive) and 73.5% (inactive); in [4] it was 73.8% (inactive) and 39.8% (inactive); in assay [5], 88.5% (inactive) and 27.6% (inactive); in [6], 48% (inactive) and 32.8% (inactive). Besides, the growth in assay [7] was 67.1% (inactive) and 36.8% (inactive); in assay [8], 75.3% (inactive) and 51.3% (inactive); in [9], 89.1% (inactive) and 60.2% (inactive); in assay [10], 91.3% (inactive) and 58.7% (inactive); in assay [11] it was 102% (inactive) and 75.6% (inactive); in assay [12] it was 88% (inactive) and 35.8% (inactive). For the same molecule, the growth in [13] is 70.2% (inactive) and 44.2% (inactive); in assay [14], 69.2% (inactive) and 46.4% (inactive); in assay [15] it was 73.3% (inactive) and 50.5% (inactive); in [16] it was 91.2% (inactive) and 57.1% (inactive); in [17], 79.2% (inactive) and 56.7% (inactive); in assay [18], 81.6% (inactive) and 58.6% (inactive). Moreover, the growth in [19] is 70.8% (inactive); in [20], 80.6% (inactive) and 62.3% (inactive).
As to `O=[N+]([O-])c1ccc2nc3c4ccccc4c4ccccc4c3nc2c1`, the growth in assay [1] was 81.8% (inactive); in assay [2] it was 41.5% (inactive); in assay [3] it was 92.6% (inactive); in assay [4], 90% (inactive); in [5] it was 68.4% (inactive); in assay [6], 61% (inactive). The growth in assay [7] is 67.2% (inactive); in [8], 69.1% (inactive); in assay [9], 88.6% (inactive); in [10], 71.4% (inactive); in assay [11] it was 100% (inactive); in assay [12], 67.4% (inactive). Moreover, the growth in [13] was 98.6% (inactive); in [14], 70.2% (inactive); in assay [15], 96% (inactive); in assay [16], 78% (inactive); in assay [17], 107% (inactive); in assay [18], 91% (inactive). Further, the growth in assay [19] was 82.5% (inactive); in [20], 90.3% (inactive).
Consider `O=C1c2ccccc2C(=O)c2c(NCCNCCO)ccc(NCCNCCO)c21`, for which the growth is -70.8% (active) and 25.8% (inactive) and 29.5% (inactive) in assay [1]; -56.8% (active) and -20.6% (active) and -27.1% (active) in assay [2]; 7.84% (active) and 19.3% (inactive) and -5.07% (active) in assay [3]; -20.4% (active) and 3.59% (active) and 9.04% (active) in [4]; 1.72% (active) and 5.39% (active) and 5.06% (active) in assay [5]; -7.34% (active) and -5.98% (active) in assay [6]. The growth in assay [7] was -86.2% (active) and -57.7% (active) and -56.1% (active); in assay [8], 14.3% (inactive) and 1.64% (active); in [9], 0.75% (active) and 23.8% (inactive) and 25.2% (inactive); in assay [10], -51.3% (active) and 20.9% (inactive) and 30.2% (inactive); in [11], -41.7% (active) and 24.3% (inactive) and 14% (inactive); in [12] it was 135% (inactive) and 24.8% (inactive) and 7.96% (active). For the same molecule, the growth was -15.3% (active) and 45.8% (inactive) and 46.7% (inactive) in [13]; -6.87% (active) and 11.3% (inactive) and 12.1% (inactive) in assay [14]; 0.645% (active) in assay [15]; -16.6% (active) and 4.52% (active) and -6.95% (active) in assay [16]; -21.5% (active) and 7.17% (active) in [17]; -17% (active) and 29.6% (inactive) and 19.9% (inactive) in [18]. Also, the growth in [19] is 72.2% (inactive) and 89.1% (inactive) and 82.5% (inactive); in assay [20], 10.7% (inactive) and 47.4% (inactive) and 33.9% (inactive).

These data come from PubChem BioAssay (NCI).
